Measurements as given in PubChem BioAssay (NCI).
Compounds without any hit were thinned out: in the full panel of roughly 79,000, 15% have a hit. A number with no mark means an inactive call. Active and inactive are the calls of the source. Rule as the data show it: active = growth inhibition above about 70%; inactive = the rest.

Assays:
[1] = NCI Yeast Anticancer Drug Screen. Data for the rad50 strain (AID 155);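 also: 0% = growth of vehicle-only cultures of the same strain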; conditions: S. cerevisiae rad50 strain growth inhibition, stronger effect = higher value
In short: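 Cells are treated with compound, grown, and their growth is then scored against vehicle-only cultures of the same repair-deficient yeast strain.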

[2] = NCI Yeast Anticancer Drug Screen. Data for the mec2-1 strain (AID 157); conditions: S. cerevisiae mec2-1 strain, stronger effect = higher value
In short: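 Using mec2-1 yeast: add compound, measure growth, express inhibition versus vehicle-treated cultures.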

[3] = NCI Yeast Anticancer Drug Screen. Data for the sgs1 mgt1 strain (AID 161);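 also: 0% = growth of cultures given vehicle only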; conditions: S. cerevisiae sgs1 mgt1 strain, stronger effect = higher value
In short: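 Compounds are added to genetically altered yeast, and growth is compared with cultures given vehicle alone to give percent inhibition.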

[4] = NCI Yeast Anticancer Drug Screen. Data for the cln2 rad14 strain (AID 165);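 also: 0% = growth equal to vehicle treated cultures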; conditions: S. cerevisiae cln2 rad14 strain, stronger effect = higher value
In short: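 Yeast strain cln2 rad14, bearing defects in cell cycle control and DNA repair, serves as the test system; values reflect growth inhibition compared with vehicle.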

[5] = NCI Yeast Anticancer Drug Screen. Data for the bub3 strain (AID 167); conditions: S. cerevisiae bub3 mutant strain, stronger effect = higher value
In short: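 Part of a panel of yeast mutants defective in DNA damage repair or cell cycle regulation. Each strain is grown with compound, and inhibition is calculated relative to solvent-treated cultures.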

[6] = NCI Yeast Anticancer Drug Screen. Data for the mlh1 rad18 strain (AID 175); conditions: S. cerevisiae mlh1 rad18 strain growth inhibition, stronger effect = higher value
In short: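 Steps: expose repair-defective yeast to compound; measure growth; express inhibition against vehicle-treated controls.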

[7] = at 5.0 µM (retest, dose inferred, filed as 0.5)
[8] = at 50.0 µM (retest, dose inferred, filed as 5.0)

Row | Structure (SMILES) | growth inhibition [1, 7] | growth inhibition [1, 8] | growth inhibition ([1]; at 50.0 µM) | growth inhibition [2, 7] [%] | growth inhibition [2, 8] | growth inhibition ([2]; at 50.0 µM) | growth inhibition [3, 7] [%] | growth inhibition [3, 8] | growth inhibition ([3]; at 50.0 µM) | growth inhibition [4, 7] [%] | growth inhibition [4, 8] | growth inhibition ([4]; at 50.0 µM) | growth inhibition [5, 7] [%] | growth inhibition [5, 8] | growth inhibition ([5]; at 50.0 µM) | growth inhibition [6, 7] | growth inhibition [6, 8] | growth inhibition ([6]; at 50.0 µM)
1 | CCSSC12CCCN1C(=O)C(C)N(C)C2=O (configuration not stated) | 1% | 79% (active) | 77.6% (active) | 9 | 81% (active) | 16.4% | 7 | 49% | 11.6% | 11 | 58% | -61.4% | 0 | 53% | 19.8% | 1% | 84% (active) | 4.5%
2 | COc1cc2cc[n+]3c4ccc([N+](=O)[O-])cc4ccc3c2cc1OC | 73% (active) | 81% (active) | 44.8% | 14 | 73% (active) | 55.5% | 42 | 80% (active) | 70% (active) | 31 | 71% (active) | 68.3% | 43 | 81% (active) | 57.7% | 66% | 69% | 46%
3 | O=C(/C=C/c1ccccc1)CCN1CCC2CCC(C2)C1 (configuration not stated) | 2% | 55% | 62.9% | 9 | 82% (active) | 93% (active) | 15 | 54% | 76.1% (active) | 11 | 58% | 27.6% | 3 | 79% (active) | 46.9% | 8% | 81% (active) | 79.5% (active)
4 | Cc1ccccc1C[n+]1ccccc1Br | 11% | 87% (active) | 94.3% (active) | 9 | 79% (active) | 60.6% | 12 | 78% (active) | 64.6% | -4 | 74% (active) | 32% | -12 | 77% (active) | 59.6% | 15% | 90% (active) | 54.4%
5 | CCN(CC)CCCC(C)Nc1cc(F)cc2cccnc12 (configuration not stated) | 10% | 81% (active) | 93.2% (active) | 4 | 31% | 63.2% | 28 | 75% (active) | 88.8% (active) | 10 | 30% | 44.9% | 15 | 41% | 88.3% (active) | 20% | 69% | 85.9% (active)
6 | CN(C)C(=O)c1ccccc1SC(=S)NCc1ccccc1 | 0% | 99% (active) | 98.1% (active) | -2 | 99% (active) | 91.3% (active) | 2 | 93% (active) | 95.8% (active) | -3 | 99% (active) | 95.3% (active) | -7 | 99% (active) | 88.2% (active) | -3% | 98% (active) | 96.6% (active)
7 | C=C1C2Oc3ccccc3C1N(c1ccccc1)O2 (configuration not stated) | 9% | 23% | 35% | 8 | 35% | 19.9% | 4 | 62% | 66% | 4 | 24% | 39.1% | 1 | 26% | 9.45% | 5% | 35% | 70.5% (active)
8 | CC(C)(C)c1cc(Nc2ccc([N+](=O)[O-])cc2[N+](=O)[O-])cc(C(C)(C)C)c1O | 4% | 99% (active) | -14.9% | 7 | 100% (active) | 14.3% | 6 | 99% (active) | 10.4% | -1 | 99% (active) | -45.6% | 8 | 99% (active) | -0.9% | -1% | 99% (active) | 8.45%
9 | Cc1ccc(C(CN)(CCBr)c2ccc(C)cc2)cc1 | 63% | 99% (active) | 99.5% (active) | 50 | 98% (active) | 99.5% (active) | 59 | 99% (active) | 99.7% (active) | 19 | 90% (active) | 99.4% (active) | 36 | 91% (active) | 99% (active) | 92% (active) | 98% (active) | 99.5% (active)
